TDP1 cell CPT – qHTS for Inhibitors of human tyrosyl-DNA phosphodiesterase 1 (TDP1): qHTS in cells in presence of CPT; actives 12% (n = 420,000); chicken DT40 Tdp1-/-;hTDP1 cells + 20 nM CPT, ATP luminescence, 48 h; Potency, µM (titrated, usually from 46.2 µM), inactives show top-dose activity change, negative = growth inhibition, most hits filed as inhibitors; note: potency is the fitted concentration of half-maximal effect; nearly all actives have a fitted effect of over 55% in size
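Chicken DT40 Tdp1-/- cells stably complemented with human TDP1 were seeded at 400 cells/well in medium containing 20 nM camptothecin, exposed to pin-transferred compounds, and grown at 37 °C for at least 48 hr. Viability was read as ATP luminescence.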
TDP1 cell noCPT – qHTS for Inhibitors of human tyrosyl-DNA phosphodiesterase 1 (TDP1): qHTS in cells in absence of CPT; actives 15% (n = 420,000); DT40 Tdp1-/- hTDP1 cells, no CPT, ATP luminescence, 48 h; Potency, µM (top dose mostly 46.2 µM), for inactives: top-dose activity change, negative = growth inhibition, usual class: inhibitors; note: potency is the fitted concentration of half-maximal effect; nearly all actives have a fitted effect of over 55% in size
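Luminescent ATP content (CellTiter-Glo) served as the growth readout. Knockout chicken DT40 cells expressing human TDP1 were exposed to compounds without camptothecin for a minimum 48 hr at 37 °C.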
IL1B secr inh – qHTS for Inhibitors of Inflammasome Signaling: IL-1-beta AlphaLISA Primary Screen; THP-1 LPS/ATP IL-1B secretion, AlphaLISA, 16 h; hits give low values; activity change, % at 57.5 µM; actives 4.7% (n = 360,000); AID 743279, 2014; in the data active = activity change below about -50%; inconclusive = mostly about -30% to -49%
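Secreted IL-1B measured by AlphaLISA bead assay after 16 h compound exposure of THP-1 cells; compounds (final up to 57.5 uM) added 1 h before LPS (250 ng/mL) and ATP (1.25 mM) stimulation; lower signal means less secretion.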
RORgamma inh – qHTS for inhibitors of ROR gamma transcriptional activity. Nuclear receptor ROR-gamma (Mus musculus), P51450. Potency, µM (highest dose often 53.6 µM), for inactives: at the top dose activity change, negative = inhibition, actives largely listed as inhibitors. Drosophila S2 Gal4-RORgamma UAS-luciferase reporter, 20 h. actives 5.4% (n = 310,000); note: potency is the fitted concentration of half-maximal effect; nearly all actives have a fitted effect of over 60% in size
Target sequence (P51450 whole entry, looked up, the tested form may be a part): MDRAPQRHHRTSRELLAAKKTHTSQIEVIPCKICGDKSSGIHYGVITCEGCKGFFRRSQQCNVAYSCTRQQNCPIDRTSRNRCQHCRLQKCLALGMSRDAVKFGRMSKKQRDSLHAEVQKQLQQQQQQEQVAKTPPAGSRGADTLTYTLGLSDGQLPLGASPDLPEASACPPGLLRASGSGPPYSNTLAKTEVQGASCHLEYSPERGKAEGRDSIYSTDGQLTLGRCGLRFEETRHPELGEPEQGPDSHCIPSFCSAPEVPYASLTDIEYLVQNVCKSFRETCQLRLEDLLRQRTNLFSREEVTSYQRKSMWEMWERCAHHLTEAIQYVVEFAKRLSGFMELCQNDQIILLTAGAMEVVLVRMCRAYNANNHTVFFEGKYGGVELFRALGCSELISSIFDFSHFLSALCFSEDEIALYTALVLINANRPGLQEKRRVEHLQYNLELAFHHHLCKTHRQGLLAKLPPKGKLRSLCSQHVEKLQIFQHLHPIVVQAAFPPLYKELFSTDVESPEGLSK
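Stable Schneider cell line, Gal4 DNA-binding domain fused to ROR gamma, UAS-luciferase. Cmpd 1 hr RT → CuSO4 700 uM final → 20 hr RT → luciferase reagent 10 min → luminescence.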
VP16 counter – VP16 counterscreen qHTS for inhibitors of ROR gamma transcriptional activity; Drosophila S2 Gal4-VP16 UAS-luciferase, luminescence, 20 h; Potency, µM (top dose mostly 53.6 µM), inactives show at the top dose activity, negative = inhibition, most hits filed as inhibitors; actives 3.5% (n = 310,000);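 note: Gal4-VP16 expression switched on by copper sulfate through the metallothionein promoter; potency is the fitted concentration of half-maximal effect; nearly all actives have a fitted effect of over 50% in size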
LDHA inh – qHTS assay for inhibitors of human lactate dehydrogenase; purified LDHA, NADH/diaphorase-resazurin fluorescence; hits give low values; activity change, % (values are at about 110 or 230 µM); actives 0.15% (n = 480,000); AID 1347041, 2019; in the data active = activity change below about -30%; inconclusive = mostly about -25% to -30%;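 note: plate controls were DMSO wells for no effect and wells without enzyme for full effect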
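Remaining NADH was detected by diaphorase (0.133 mg/mL) converting 37 µM resazurin to fluorescent resorufin, read at 0 and 20 minutes. The preceding 5-minute room-temperature reaction used 2 nM LDHA, 0.2 mM sodium pyruvate and 0.06 mM NADH at pH 7.4.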
* marks the source's active call; other numbers are inactive results. Sampled rows, rich in hits. Any-hit rate of the full collection: about 18%. Unless noted, calls come from the whole dose curve; as a rule, active = well fitted curve in the direction sought with a large enough effect; inconclusive = small, poorly fitted or top-dose-only effect, or another doubt; inactive = no such curve, though single readings can be large; an effect the other way counts as inactive or inconclusive. Unless noted, % is set by controls: 0 for no effect and ±100 for the full control effect.

Cn1nc(C(=O)OCC(=O)c2c[nH]c3ccccc23)c2ccccc2c1=O was read as LDHA inh 0.0.
`Cc1cnc(NC(=O)c2cc(-c3ccccc3)nn2-c2ccccc2)s1` gave TDP1 cell CPT -2.5%, TDP1 cell noCPT -21.4%, IL1B secr inh -1.8 and LDHA inh 0.0.
`CN1CCCC1CCNc1ccc2sc3ccccc3c(=O)c2c1` (stereo unspecified) gave TDP1 cell CPT inconclusive, TDP1 cell noCPT inconclusive, IL1B secr inh -65.8* and LDHA inh 1.1.
Screening CCOC(=O)c1scc(-c2ccc(C)cc2)c1S(=O)(=O)Nc1cc(Cl)ccc1OC returned TDP1 cell CPT 5.8µM*, TDP1 cell noCPT 3.26µM* and LDHA inh 1.6.
Screening CCCC(=O)N(C)CCc1ccccc1 returned LDHA inh -5.9.
`CCOCCOC(=O)COc1ccc2c(=O)c(Oc3cc(C)c(Cl)c(C)c3)coc2c1` gave LDHA inh 1.2.
Screening CC(C)C[C@H](NC(=O)c1nc[nH]c1C(=O)NC1CCN(C(=O)OC(C)(C)C)CC1)C(=O)OCc1ccccc1 returned TDP1 cell CPT inconclusive, TDP1 cell noCPT inconclusive, IL1B secr inh -79.4*, RORgamma inh -22.0%, VP16 counter inconclusive and LDHA inh -0.3.
For Fc1ccc(CNCCN2CCCC2)cc1F the results were LDHA inh 2.8.
For Cc1ccccc1Cn1c(N2CCN(CC(N)=O)CC2)nc2c1c(=O)[nH]c(=O)n2C the results were LDHA inh 6.9.
Screening COc1ccc(CC(=O)NC(C)c2ccco2)cc1 (stereo unspecified) returned LDHA inh -5.9.
`O=C(COc1ccccc1-c1nc(-c2ccccc2)no1)Nc1cccc([N+](=O)[O-])c1` gave TDP1 cell CPT 2.59µM*, TDP1 cell noCPT inconclusive and LDHA inh -3.8.
O=C(Cc1ccc(F)cc1)NCCc1c[nH]c2ccccc12 was read as LDHA inh -6.3.
`O=C(C=Cc1ccccc1)CC(c1ccccc1)N1CCOCC1` (stereo unspecified) gave TDP1 cell CPT 4.11µM*, TDP1 cell noCPT 3.26µM*, IL1B secr inh -97.6* and LDHA inh -7.4.
Screening COc1ccc(C(=O)Nc2ccc3oc(-c4ccc(F)cc4)nc3c2)cc1OC returned LDHA inh 15.5.
For O=C(CNC(=O)C(c1ccccc1)c1ccccc1)OCC(=O)c1cccc2ccccc12 the results were TDP1 cell CPT inconclusive, TDP1 cell noCPT 20µM* and LDHA inh -0.3.
C#CCN1CCN(c2ccc(C#N)cc2F)CC1 was read as LDHA inh -6.1.
For COc1ccc2cnn(CC(=O)Nc3ccc(Oc4ccccc4)cc3)c(=O)c2c1OC the results were LDHA inh -2.9.
